From the supplement of paper PMC10127200
Structures can show the parent of a compound that is named as a salt.

Legend:
Assay in all cases: Euclidean distance of Cell Painting phenotypic profile (signed KS, 77 features) to DMSO centroid (dimensionless distance); 5 or 10 uM (library dependent); higher = stronger phenotypic change vs DMSO (phenoactivity)
Settings in all cases: 48 h
786-O = test system: 786-O
Outline: (§1)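 Stained cells were imaged confocally at 20X with 9 fields per well, after 48 h of exposure to library compounds at 10 or 5 uM (set by library; 0.1% DMSO final). The cells were five cancer lines and a healthy fibroblast line. From the images, Harmony extracted 77 features, each expressed as a signed Kolmogorov-Smirnov statistic relative to same-plate vehicle wells. Phenoactivity is measured as Euclidean distance to the median vehicle profile, using plate-position-corrected, correlation-weighted profiles averaged across replicates at the top dose.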

A549 = test system: A549
Outline: as §1

DU145 = test system: DU145
Outline: as §1

FB = test system: FB
Outline: as §1

HEPG2 = test system: HEPG2
Outline: as §1

OVCAR4 = test system: OVCAR4
Outline: as §1

| SMILES | Euclidean distance (786-O) | Euclidean distance (A549) | Euclidean distance (DU145) | Euclidean distance (FB) | Euclidean distance (HEPG2) | Euclidean distance (OVCAR4) |
| --- | --- | --- | --- | --- | --- | --- |
| CCC(C)(C)C(=O)O[C@H]1C[C@@H](C)C=C2C=C[C@H](C)[C@H](CC[C@@H]3C[C@@H](O)CC(=O)O3)[C@H]21 [Simvastatin] | 1.35 | 0.686 | 1.1 | 1.4 | 1.9 | 1.18 |
| CC(C)(c1ccc(O)cc1)c1ccc(O)cc1 [Bisphenol A] | 0.955 | 1.21 | 0.773 | 0.78 | 0.694 | 0.934 |
| Cc1ccc(C(=O)Nc2ccc(Oc3cc4cnn(C)c4cc3-c3cn[nH]c3)c(F)c2)c(=O)n1-c1ccc(F)cc1 | 1.83 | 1.59 | 1.22 | 3.01 | 2.28 | 1.67 |
| CCCOc1ccc2[nH]c(NC(=O)OC)nc2c1 [Oxibendazole] | 2.66 | 2.7 | 3.08 | 2.55 | 1.73 | 2.58 |
| CCC(NC(C)C)C(O)c1ccc(O)c2[nH]c(=O)ccc12 (centres undefined) [Procaterol HCl] | 1.23 | 1.55 | 0.791 | 0.891 | 2.17 | 1.67 |
| O=c1ncn2nc(Sc3ccc(F)cc3F)ccc2c1-c1c(Cl)cccc1Cl | 1.78 | 0.873 | 1.38 | 1.63 | 1.25 | 1.55 |
| C=CC(=O)Nc1cc2c(Nc3ccc(F)c(Cl)c3)ncnc2cc1OCCCN1CCOCC1 [Canertinib (CI-1033)] | 1.57 | 2.51 | 1.4 | 1.25 | 0.69 | 2.05 |
| CCN1/C(=C/C(C)=O)Sc2ccc(OC)cc21 | 0.422 | 0.711 | 1.03 | 0.64 | 1.98 | 0.872 |
| COc1ccc(CC(C)(C)NC[C@H](O)c2cc(O)cc3c2OCC(=O)N3)cc1 [Olodaterol hydrochloride] | 1.07 | 0.364 | 1.21 | 1.12 | 0.379 | 1.1 |
| CC(C)CC(=O)Nc1cncc(-c2ccc3[nH]nc(-c4nc5cncc(-c6cccc(F)c6)c5[nH]4)c3c2)c1 | 5.07 | 2.79 | 4.73 | 4.58 | 4.73 | 3.42 |
| Nc1ccc(/N=N/c2ccccc2)c(N)n1 [Phenazopyridine HCl] | 1.22 | 0.654 | 0.961 | 1.04 | 1.07 | 0.739 |
| NC(=O)NO [Hydroxyurea] | 1.25 | 0.771 | 1.13 | 0.703 | 0.79 | 1.18 |
| COc1ccc(CCNCC(O)COc2cccc(C)c2)cc1OC (centres undefined) [Bevantolol hydrochloride] | 1.02 | 0.717 | 1.07 | 1.21 | 0.573 | 1.03 |
| Oc1cccc(-c2nc(N3CCOCC3)c3oc4ncccc4c3n2)c1 | 1.25 | 3.67 | 1.5 | 2.89 | 0.936 | 2.62 |
| O=c1c(O)c(-c2ccc(O)c(O)c2)oc2cc(O)ccc12 [Fisetin] | 0.642 | 0.833 | 1.17 | 0.987 | 0.906 | 0.911 |
| CC(C)N(CC[C@H](c1ccccc1)c1cc(CO)ccc1O)C(C)C | 1.1 | 0.675 | 0.538 | 0.842 | 1.02 | 1.05 |
| NC(=O)c1noc([C@H](CCCC2CCCCC2)CC(=O)NO)n1 | 1.23 | 0.66 | 0.701 | 1.25 | 0.93 | 0.933 |
| NC(=O)[C@@H](CCC(F)(F)F)N(Cc1ccc(-c2ncon2)cc1F)S(=O)(=O)c1ccc(Cl)cc1 | 2.13 | 1.14 | 1.04 | 2.28 | 1.48 | 0.855 |
| Cc1cc(OCc2nnc(SC3CCCC3)n2-c2cccnc2)ccc1-c1ccc(S(C)(=O)=O)cc1 | 3.57 | 3.4 | 3.15 | 2.69 | 3.86 | 3.73 |
| Nc1nc(Cl)nc2c1ncn2[C@H]1C[C@H](O)[C@@H](CO)O1 [Cladribine] | 2.58 | 3.28 | 2.27 | 3.14 | 2.67 | 3.21 |
| Cc1cc(O)c2c(c1)C(=O)c1cc(O)cc(O)c1C2=O [Emodin] | 1.3 | 1.13 | 1.01 | 1 | 1.85 | 0.712 |
| CCOc1ccc2c(-c3cccc(F)c3)nn(CC(=O)N(C)c3ccc4nc(C)oc4c3)c(=O)c2c1 | 1.05 | 0.995 | 1.36 | 0.808 | 0.431 | 0.932 |
| COc1ccc(CCC(=O)Nc2nc3ccc(Cl)cc3s2)cc1OC | 1.29 | 1.76 | 1.19 | 0.998 | 1.39 | 1.52 |
| OC[C@H]1O[C@@H](OCCc2ccc(O)cc2)[C@H](O)[C@@H](O)[C@@H]1O [Salidroside] | 1.05 | 0.737 | 0.796 | 0.815 | 0.763 | 1.5 |
